Consider 43 targets from the supplement of paper PMC6378613.

Compound in the assay: Cc1ccc(-c2ccc3c(ccc4sc5c(c43)NC[C@@H](C)NC5=O)n2)cn1
The assay is described as follows: kinase activity remaining relative to vehicle control; higher = less inhibition. As for the experimental part: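 In vitro radiometric kinase profiling of the MK2 inhibitor PF-3644022 at 0.1, 1 and 10 µM against a panel of kinases (MRC International Centre for Kinase Profiling, Dundee). Read-out is % kinase activity remaining relative to the vehicle control, mean of n=2.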

UniProt Q15118, sequence (Q15118 whole entry, looked up): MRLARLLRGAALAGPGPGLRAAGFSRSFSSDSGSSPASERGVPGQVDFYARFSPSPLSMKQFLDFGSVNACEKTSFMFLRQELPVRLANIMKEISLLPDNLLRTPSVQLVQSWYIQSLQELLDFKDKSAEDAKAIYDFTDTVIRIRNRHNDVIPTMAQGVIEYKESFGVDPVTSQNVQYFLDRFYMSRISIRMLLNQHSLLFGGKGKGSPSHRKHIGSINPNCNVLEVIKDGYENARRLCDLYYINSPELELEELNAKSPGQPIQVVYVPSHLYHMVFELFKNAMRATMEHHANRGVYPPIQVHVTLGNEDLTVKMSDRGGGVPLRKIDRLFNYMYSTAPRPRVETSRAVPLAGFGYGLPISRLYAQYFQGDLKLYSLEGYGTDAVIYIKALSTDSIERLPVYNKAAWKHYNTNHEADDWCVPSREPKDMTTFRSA
UniProt Q16513, sequence (Q16513 whole entry, looked up): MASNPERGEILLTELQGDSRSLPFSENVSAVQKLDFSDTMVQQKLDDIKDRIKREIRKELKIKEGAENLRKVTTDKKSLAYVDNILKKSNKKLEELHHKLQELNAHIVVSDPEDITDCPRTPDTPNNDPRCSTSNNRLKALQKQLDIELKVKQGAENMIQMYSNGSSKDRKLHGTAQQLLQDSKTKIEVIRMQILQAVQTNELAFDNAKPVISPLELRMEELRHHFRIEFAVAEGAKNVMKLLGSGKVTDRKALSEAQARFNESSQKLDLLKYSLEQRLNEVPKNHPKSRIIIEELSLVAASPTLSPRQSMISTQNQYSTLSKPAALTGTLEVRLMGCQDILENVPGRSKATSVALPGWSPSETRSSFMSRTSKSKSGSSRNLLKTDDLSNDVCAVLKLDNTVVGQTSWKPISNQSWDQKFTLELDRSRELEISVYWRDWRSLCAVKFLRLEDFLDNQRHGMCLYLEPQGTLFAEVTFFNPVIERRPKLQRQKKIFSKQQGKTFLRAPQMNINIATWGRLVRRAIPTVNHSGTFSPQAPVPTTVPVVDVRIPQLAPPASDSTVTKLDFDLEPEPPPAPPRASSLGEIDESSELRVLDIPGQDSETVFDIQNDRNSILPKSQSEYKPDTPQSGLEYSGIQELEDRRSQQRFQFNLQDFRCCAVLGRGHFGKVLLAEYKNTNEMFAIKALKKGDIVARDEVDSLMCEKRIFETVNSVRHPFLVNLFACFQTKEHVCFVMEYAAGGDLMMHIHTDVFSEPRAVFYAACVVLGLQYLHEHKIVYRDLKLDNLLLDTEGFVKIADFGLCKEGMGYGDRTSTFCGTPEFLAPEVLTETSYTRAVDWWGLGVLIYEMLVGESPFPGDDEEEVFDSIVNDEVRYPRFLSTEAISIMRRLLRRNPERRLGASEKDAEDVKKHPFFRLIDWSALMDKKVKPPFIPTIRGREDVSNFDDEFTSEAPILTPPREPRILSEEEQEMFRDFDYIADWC
UniProt P53779, sequence (P53779 whole entry, looked up): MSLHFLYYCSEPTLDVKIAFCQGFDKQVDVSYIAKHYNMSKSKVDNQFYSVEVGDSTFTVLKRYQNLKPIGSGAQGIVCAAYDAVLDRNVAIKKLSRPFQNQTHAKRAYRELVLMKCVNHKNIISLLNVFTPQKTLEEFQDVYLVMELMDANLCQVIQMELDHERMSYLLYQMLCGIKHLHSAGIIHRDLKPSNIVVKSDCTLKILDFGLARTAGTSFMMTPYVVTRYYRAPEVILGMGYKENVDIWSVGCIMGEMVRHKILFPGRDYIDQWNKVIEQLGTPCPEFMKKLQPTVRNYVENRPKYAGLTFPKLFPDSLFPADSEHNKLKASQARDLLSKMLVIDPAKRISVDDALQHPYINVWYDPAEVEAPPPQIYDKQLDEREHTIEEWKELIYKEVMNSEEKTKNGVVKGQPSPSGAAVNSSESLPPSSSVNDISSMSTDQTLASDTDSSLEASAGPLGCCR
UniProt Q9HC98, sequence (Q9HC98 whole entry, looked up): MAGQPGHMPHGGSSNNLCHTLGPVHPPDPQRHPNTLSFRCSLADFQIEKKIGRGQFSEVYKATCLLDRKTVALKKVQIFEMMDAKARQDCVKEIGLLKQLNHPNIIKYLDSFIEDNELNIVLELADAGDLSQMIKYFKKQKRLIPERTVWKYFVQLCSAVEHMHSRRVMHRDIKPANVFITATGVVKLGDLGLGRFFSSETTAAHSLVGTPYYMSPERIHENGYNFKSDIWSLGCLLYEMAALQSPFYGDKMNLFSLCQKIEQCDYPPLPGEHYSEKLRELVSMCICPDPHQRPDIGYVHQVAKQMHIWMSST
UniProt P33981, sequence (P33981 whole entry, looked up): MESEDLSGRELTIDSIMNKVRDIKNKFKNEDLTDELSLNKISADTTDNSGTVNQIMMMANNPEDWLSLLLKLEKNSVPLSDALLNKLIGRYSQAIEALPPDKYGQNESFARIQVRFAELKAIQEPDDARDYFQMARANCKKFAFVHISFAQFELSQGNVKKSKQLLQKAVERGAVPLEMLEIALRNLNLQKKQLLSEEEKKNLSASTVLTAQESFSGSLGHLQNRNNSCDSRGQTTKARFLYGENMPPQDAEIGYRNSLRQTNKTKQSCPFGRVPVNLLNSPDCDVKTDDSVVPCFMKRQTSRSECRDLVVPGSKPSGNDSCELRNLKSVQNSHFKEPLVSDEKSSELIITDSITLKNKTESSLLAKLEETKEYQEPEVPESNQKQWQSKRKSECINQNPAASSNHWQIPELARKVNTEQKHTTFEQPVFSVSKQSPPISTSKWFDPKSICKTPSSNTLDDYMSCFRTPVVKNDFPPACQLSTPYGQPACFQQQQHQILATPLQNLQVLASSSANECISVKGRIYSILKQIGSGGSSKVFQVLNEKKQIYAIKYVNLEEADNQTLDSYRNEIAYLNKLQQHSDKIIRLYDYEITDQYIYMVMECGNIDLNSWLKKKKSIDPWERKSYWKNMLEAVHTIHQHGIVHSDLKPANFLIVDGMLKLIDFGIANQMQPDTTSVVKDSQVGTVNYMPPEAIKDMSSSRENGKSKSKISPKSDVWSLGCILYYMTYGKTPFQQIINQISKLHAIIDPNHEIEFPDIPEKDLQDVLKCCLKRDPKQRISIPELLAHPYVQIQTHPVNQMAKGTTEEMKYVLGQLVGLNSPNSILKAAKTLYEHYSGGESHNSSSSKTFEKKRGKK
UniProt Q96SB4, sequence (Q96SB4 whole entry, looked up): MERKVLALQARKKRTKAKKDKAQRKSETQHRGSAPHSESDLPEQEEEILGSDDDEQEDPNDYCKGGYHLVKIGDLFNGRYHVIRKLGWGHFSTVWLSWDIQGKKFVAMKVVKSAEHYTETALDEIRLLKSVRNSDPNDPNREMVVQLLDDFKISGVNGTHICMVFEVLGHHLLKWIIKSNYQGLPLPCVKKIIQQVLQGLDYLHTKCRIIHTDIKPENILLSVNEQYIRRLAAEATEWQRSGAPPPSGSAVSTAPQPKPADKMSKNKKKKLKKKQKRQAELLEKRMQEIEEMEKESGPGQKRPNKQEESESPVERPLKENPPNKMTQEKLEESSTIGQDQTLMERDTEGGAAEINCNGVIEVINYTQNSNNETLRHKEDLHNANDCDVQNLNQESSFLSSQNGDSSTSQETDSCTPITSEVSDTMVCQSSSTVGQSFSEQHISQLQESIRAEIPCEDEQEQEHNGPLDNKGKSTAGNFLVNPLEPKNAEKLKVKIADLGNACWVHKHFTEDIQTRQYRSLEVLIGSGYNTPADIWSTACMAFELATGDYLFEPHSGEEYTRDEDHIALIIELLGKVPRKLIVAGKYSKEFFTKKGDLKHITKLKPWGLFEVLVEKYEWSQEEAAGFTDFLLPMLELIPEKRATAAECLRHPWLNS
UniProt P35557, sequence (P35557 whole entry, looked up): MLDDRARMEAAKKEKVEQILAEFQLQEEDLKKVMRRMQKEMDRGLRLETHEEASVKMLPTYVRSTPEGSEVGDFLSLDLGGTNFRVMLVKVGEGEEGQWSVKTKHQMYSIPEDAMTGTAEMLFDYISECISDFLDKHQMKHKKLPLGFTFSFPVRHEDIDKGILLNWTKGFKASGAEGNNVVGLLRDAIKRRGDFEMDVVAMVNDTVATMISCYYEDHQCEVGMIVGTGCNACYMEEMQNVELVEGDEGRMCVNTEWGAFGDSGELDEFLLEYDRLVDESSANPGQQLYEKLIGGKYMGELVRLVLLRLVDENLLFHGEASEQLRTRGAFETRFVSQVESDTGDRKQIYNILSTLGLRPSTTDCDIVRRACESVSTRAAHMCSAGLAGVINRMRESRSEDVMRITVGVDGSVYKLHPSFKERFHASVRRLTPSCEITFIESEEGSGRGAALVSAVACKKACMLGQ
UniProt P28482, sequence (P28482 whole entry, looked up): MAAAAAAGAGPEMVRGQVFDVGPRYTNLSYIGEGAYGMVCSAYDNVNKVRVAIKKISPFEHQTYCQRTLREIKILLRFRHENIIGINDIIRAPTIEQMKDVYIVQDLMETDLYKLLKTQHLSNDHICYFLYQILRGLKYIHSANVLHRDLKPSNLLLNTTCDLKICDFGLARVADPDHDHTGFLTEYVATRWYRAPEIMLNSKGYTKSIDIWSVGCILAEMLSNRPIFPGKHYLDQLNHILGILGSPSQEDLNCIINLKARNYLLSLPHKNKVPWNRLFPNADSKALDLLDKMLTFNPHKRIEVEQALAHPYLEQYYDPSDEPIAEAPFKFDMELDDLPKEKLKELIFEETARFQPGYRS
UniProt Q9HBH9, sequence (Q9HBH9 whole entry, looked up): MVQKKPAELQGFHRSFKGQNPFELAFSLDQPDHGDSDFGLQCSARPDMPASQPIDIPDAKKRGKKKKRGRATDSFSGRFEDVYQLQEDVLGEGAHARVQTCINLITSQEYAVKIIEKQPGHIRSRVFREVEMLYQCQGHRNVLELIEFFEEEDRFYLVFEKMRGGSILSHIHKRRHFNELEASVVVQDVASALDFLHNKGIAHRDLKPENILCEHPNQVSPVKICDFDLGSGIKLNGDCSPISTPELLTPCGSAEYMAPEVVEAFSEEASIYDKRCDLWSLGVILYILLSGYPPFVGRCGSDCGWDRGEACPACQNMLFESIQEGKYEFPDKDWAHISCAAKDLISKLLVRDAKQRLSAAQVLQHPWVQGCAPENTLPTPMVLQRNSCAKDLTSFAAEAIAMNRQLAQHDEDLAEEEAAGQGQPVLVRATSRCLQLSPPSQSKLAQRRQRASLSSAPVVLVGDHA

For ZAP70 (UniProt P43403), the kinase activity remaining runs as follows: (inhibitor concentration 0.1 µM) 93%; (inhibitor concentration 1 µM) 100%; (inhibitor concentration 10 µM) 95%.
For the target IRR (UniProt P14616), the kinase activity remaining by setting is: (inhibitor concentration 0.1 µM) 99%; (inhibitor concentration 1 µM) 79%; (inhibitor concentration 10 µM) 53%.
The like results for BTK (UniProt Q06187) were, in that order, 120%, 118% and 107%.
For PKB beta (UniProt P31749) the same measures were 100%, 90% and 69%.
The like results for PKC gamma were, in that order, 118%, 110% and 101%.
With VEGFR1 (UniProt P17948), the kinase activity remaining is, setting by setting: (inhibitor concentration 0.1 µM) 112%; (inhibitor concentration 1 µM) 118%; (inhibitor concentration 10 µM) 65%.
As to PDK1 (UniProt Q15118), the kinase activity remaining was 104% (inhibitor concentration 0.1 µM), 107% (inhibitor concentration 1 µM) and 95% (inhibitor concentration 10 µM).
The like results for TSSK1 (UniProt Q9BXA7) were, in that order, 97%, 85% and 89%.
As to MAP4K3 (UniProt Q8IVH8), the kinase activity remaining came to 98% (inhibitor concentration 0.1 µM), 72% (inhibitor concentration 1 µM) and 41% (inhibitor concentration 10 µM).
The like results for PKB alpha (UniProt P31749) were, in that order, 109%, 97% and 98%.
For MST3 (UniProt Q9Y6E0) the same measures were 118%, 109% and 108%.
For PKD1 (UniProt P98161) the same measures were 96%, 96% and 48%.
For the target JNK2 (UniProt P45984), the kinase activity remaining was found to be 123% (inhibitor concentration 0.1 µM), 111% (inhibitor concentration 1 µM) and 107% (inhibitor concentration 10 µM).
Turning to MNK1 (UniProt Q9BUB5), the kinase activity remaining was found to be 105% (inhibitor concentration 0.1 µM), 103% (inhibitor concentration 1 µM) and 83% (inhibitor concentration 10 µM).
On to RIPK2 (UniProt O43353), for which the kinase activity remaining reads like this: (inhibitor concentration 0.1 µM) 93%; (inhibitor concentration 1 µM) 94%; (inhibitor concentration 10 µM) 39%.
Consider GCK (UniProt P35557), for which the kinase activity remaining (inhibitor concentration 0.1 µM) was 109%, the kinase activity remaining (inhibitor concentration 1 µM) stood at 89% and the kinase activity remaining (inhibitor concentration 10 µM) stood at 19%.
With MNK2 (UniProt Q9HBH9), the kinase activity remaining turned out to be 111% (inhibitor concentration 0.1 µM), 51% (inhibitor concentration 1 µM) and 26% (inhibitor concentration 10 µM).
Regarding MINK1 (UniProt Q8N4C8), the kinase activity remaining came out at 98% (inhibitor concentration 0.1 µM), 97% (inhibitor concentration 1 µM) and 40% (inhibitor concentration 10 µM).
With TTBK2 (UniProt Q6IQ55), the kinase activity remaining stood at 122% (inhibitor concentration 0.1 µM), 122% (inhibitor concentration 1 µM) and 103% (inhibitor concentration 10 µM).
FGF-R1: the kinase activity remaining reads like this: (inhibitor concentration 0.1 µM) 95%; (inhibitor concentration 1 µM) 91%; (inhibitor concentration 10 µM) 68%.
For MARK1 (UniProt Q9P0L2) the same measures were 116%, 107% and 93%.
For JAK2 (UniProt O60674) the same measures were 101%, 102% and 79%.
The like results for SRPK1 (UniProt Q96SB4) were, in that order, 89%, 63% and 19%.
Consider TTK (UniProt P33981), for which the kinase activity remaining was determined as 117% (inhibitor concentration 0.1 µM), 101% (inhibitor concentration 1 µM) and 84% (inhibitor concentration 10 µM).
The like results for NEK6 (UniProt Q9HC98) were, in that order, 109%, 96% and 66%.
The like results for Aurora B were, in that order, 109%, 99% and 64%.
For PRK2 (UniProt Q16513) the same measures were 108%, 101% and 81%.
Take CHK1 (UniProt O14757): the kinase activity remaining was 139% (inhibitor concentration 0.1 µM), 109% (inhibitor concentration 1 µM) and 112% (inhibitor concentration 10 µM).
With PKC zeta, the kinase activity remaining runs as follows: (inhibitor concentration 0.1 µM) 115%; (inhibitor concentration 1 µM) 112%; (inhibitor concentration 10 µM) 106%.
Consider PKA, for which the kinase activity remaining by setting is: (inhibitor concentration 0.1 µM) 109%; (inhibitor concentration 1 µM) 119%; (inhibitor concentration 10 µM) 108%.
For EPH-B2 the same measures were 99%, 110% and 111%.
For EPH-A2, the kinase activity remaining worked out at 90% (inhibitor concentration 0.1 µM), 95% (inhibitor concentration 1 µM) and 76% (inhibitor concentration 10 µM).
The like results for JNK3 (UniProt P53779) were, in that order, 120%, 104% and 102%.
For DYRK3 (UniProt O43781) the same measures were 111%, 84% and 40%.
The like results for TBK1 (UniProt Q9UHD2) were, in that order, 110%, 87% and 96%.
Take TrkA (UniProt P04629): the kinase activity remaining by setting is: (inhibitor concentration 0.1 µM) 121%; (inhibitor concentration 1 µM) 100%; (inhibitor concentration 10 µM) 83%.
The like results for HIPK2 (UniProt Q9H2X6) were, in that order, 123%, 113% and 78%.
The like results for MLK1 (UniProt P80192) were, in that order, 99%, 95% and 60%.
The like results for DYRK1A (UniProt Q13627) were, in that order, 80%, 31% and 8%.
Regarding ERK2 (UniProt P28482), the kinase activity remaining is, setting by setting: (inhibitor concentration 0.1 µM) 102%; (inhibitor concentration 1 µM) 84%; (inhibitor concentration 10 µM) 81%.
For HER4 (UniProt Q15303) the same measures were 92%, 105% and 99%.
For IR the same measures were 123%, 125% and 133%.
Turning to PIM3 (UniProt Q86V86), the kinase activity remaining is, setting by setting: (inhibitor concentration 0.1 µM) 55%; (inhibitor concentration 1 µM) 18%; (inhibitor concentration 10 µM) 3%.
